A selection: hits, their analogues and other compounds. The true share with any hit is near 11%.
HP1b binding inh: blocks HP1-beta chromodomain binding to methylated histone tails | AlphaScreen HP1-beta / biotin-H3K9me3 peptide binding | 390,000 compounds, 0.56% hits | Potency, µM (top dose mostly 114 µM), hits mostly inhibitors; also: nearly all actives have a fitted effect of over 70% in size
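AlphaScreen: HP1-beta (50 nM) preformed 30 min with biotin-H3(1-18)K9me3 peptide (50 nM) in PBS pH 7.4, 0.01% Tween-20. Compound added for 30 min at RT, then streptavidin donor/nickel chelate acceptor beads (10 ug/mL) for 30 min.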
G9a block: G9a (human) methyltransferase inhibition | G9a H3K9 monomethylation, AlphaScreen, 2 h | 350,000 compounds, 8.8% hits | Potency, µM (series often up to 102 µM), hits mostly inhibitors; also: nearly all actives have a fitted effect of over 75% in size
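Chemiluminescent proximity detection of H3K9 monomethylation, read after 10 min bead incubation in the dark. Reaction: 20 nM G9a, 500 nM biotin-H3K9 peptide, 20 uM SAM cofactor, 2 h, room temperature, following 15 min enzyme-compound preincubation.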
BAZ2B block: blocks human BAZ2B; AlphaScreen BAZ2B-H3K14Ac peptide displacement; Potency, µM (doses to about 114 µM), most hits filed as inhibitors; 360,000 compounds, 4.4% hits; AID 504333; also: nearly all actives have a fitted effect of over 60% in size
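In this displacement format the biotinylated H3(5-23) peptide acetylated at Lys14 serves as ligand at 50 nM, with BAZ2B at 50 nM in PBS pH 7.4 containing 0.01% Tween-20. Donor and acceptor beads are 10 ug/mL final.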
L3MBTL1 inh: blocks human L3MBTL1 | Q9Y468 | AlphaScreen L3MBTL1–H3K9me1 peptide binding | Potency, µM (top dose mostly 57.1 µM), most hits filed as inhibitors | 230,000 compounds, 0.66% hits | AID 485360; also: nearly all actives have a fitted effect of over 60% in size
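AlphaScreen assay: L3MBTL1 (50 nM final) was preincubated 30 min at room temperature with biotinylated H3(1-15)K9me1 peptide (75 nM final), then 30 min with library compounds; streptavidin donor and nickel chelate acceptor beads (10 ug/mL final) added, 30 min dark.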
JMJD2A Tudor: JMJD2A Tudor domain (human) inhibition | 390,000 compounds, 4.4% hits | Potency, µM (titrated, usually from 114 µM), usual class: inhibitors | AlphaScreen JMJD2A-Tudor / H3K4me3 peptide binding | O75164; also: nearly all actives have a fitted effect of over 50% in size
Each line names hits and unclear results; the compound was inactive in the other large screens. Calls follow the shape of the dose curve; as a rule, active = well fitted inhibition curve with a large enough effect; inconclusive = small, poorly fitted or top-dose-only effect; inactive = no such curve, though single readings can be large or run the other way.

Nn1c(SCc2cccc3ccccc23)nnc1-c1ccco1	none
COC(=O)N1CCC[C@@]2(CCN(Cc3cc(C(F)(F)F)cc(C(F)(F)F)c3)C2)C1	none (no result: HP1b binding inh, BAZ2B block, L3MBTL1 inh, JMJD2A Tudor)
CCCNC(=O)c1ccc2c(c1)sc1nc(-c3ccc(C)cc3)cn12	none (no result: L3MBTL1 inh)
COc1ccc(C2Nc3ccc(NC(C)=O)cc3C(=O)N2Cc2cccc(Cl)c2)cc1COc1ccc(NC(C)=O)cc1 (stereo not given)	JMJD2A Tudor inconclusive (no result: G9a block, BAZ2B block, L3MBTL1 inh)
CCOc1ccc2nc(NC(=O)C34CC5CC(CC(NC(C)=O)(C5)C3)C4)sc2c1	G9a block 16µM (no result: L3MBTL1 inh)
Fc1ccc(C2c3[nH]c4ccccc4c3CCN2CCCn2cccn2)cc1 (stereo not given)	BAZ2B block 39.8µM, JMJD2A Tudor inconclusive
CN(C)c1ccc(CNC(=O)CCCn2ccc3cc(S(=O)(=O)N4CCCC4)ccc32)cc1	G9a block 8.91µM, BAZ2B block inconclusive, JMJD2A Tudor inconclusive (no result: L3MBTL1 inh)
COC(=O)Cc1cc(=O)[nH]c(Nc2nc3ccccc3o2)n1	none
Cc1ccc(NC2c3ncccc3C(=O)N2Cc2ccco2)c(C)c1 (stereo not given)	G9a block 45µM, JMJD2A Tudor inconclusive
O=C(COc1ncnc2ccccc12)N1CCN(c2ccccc2)CC1	G9a block 50µM (no result: L3MBTL1 inh)
O=C(CCc1ccc(Oc2cc([N+](=O)[O-])cc([N+](=O)[O-])c2)cc1)N1CCCCCC1	HP1b binding inh inconclusive, G9a block inconclusive, BAZ2B block 25µM, L3MBTL1 inh inconclusive, JMJD2A Tudor 40µM
COc1ccc(Nc2c3c(nc4ccc(NC(=O)/C=C/c5cc(OC)c(OC)c(OC)c5)cc24)CCCC3)cc1OC	G9a block 15.8µM, BAZ2B block 10µM, JMJD2A Tudor inconclusive (no result: L3MBTL1 inh)
Cc1cc(/C([O-])=C(/C(=S)Nc2ccccc2)[n+]2ccccc2)c(C)n1-c1ccccc1	HP1b binding inh inconclusive, G9a block 50.1µM, BAZ2B block inconclusive (no result: L3MBTL1 inh, JMJD2A Tudor)
C#CCOCCOCCOCCNc1nc(N2CCN(C(=O)Cn3cc(CCCN=C(N)N)nn3)CC2)nc(N2CCN(C(=O)[C@H](CCCCN)n3cc(CC(C)O)nn3)CC2)n1 (stereo not given in full)	none
Cc1ccc(/C=C2\Oc3c(ccc(O)c3CN3CCN(C)CC3)C2=O)cc1	none (no result: L3MBTL1 inh)
CC(C)(C)c1cc(Cl)ccc1OCCn1ccnc1	HP1b binding inh inconclusive, BAZ2B block 39.8µM, JMJD2A Tudor 5.01µM (no result: G9a block)
COc1cccc(-n2c(Cc3cc(=O)[nH]c(=O)[nH]3)nnc2SCC(=O)NC2CCCCC2)c1	G9a block inconclusive
COc1cccc(N2CCN(C(=O)/C=C/c3ccco3)CC2)c1	G9a block 28.2µM, BAZ2B block 50.1µM
O=C(O)CCNC(=O)/C(=C/C=C/c1ccccc1)NC(=O)c1ccccc1	G9a block 40µM (no result: L3MBTL1 inh)
Cc1ccc(S(=O)(=O)Nc2cccc3cccnc23)c([N+](=O)[O-])c1	BAZ2B block 45µM, JMJD2A Tudor inconclusive (no result: L3MBTL1 inh)
CCN=C1S/C(=C\c2cn(CC)c3ccccc23)C(=O)N1CC	none
O=C(Nc1ccc(N2CCC(N3CCCCC3)CC2)c(C(=O)O)c1)c1ccccc1	BAZ2B block inconclusive (no result: L3MBTL1 inh)
O=c1[nH]c2ccc(NS(=O)(=O)c3ccc4ccccc4c3)cc2[nH]1	G9a block 50µM
O=[N+]([O-])c1ccc(COc2ccc(Br)cc2CN2CCOCC2)cc1	G9a block 50µM, BAZ2B block inconclusive, JMJD2A Tudor inconclusive
COc1cc(CCC(=O)Nc2cccc(C(F)(F)F)c2)cc(OC)c1OC	G9a block 44.7µM
O=C1C(=O)N(CC2CCCO2)C(c2ccccc2[N+](=O)[O-])/C1=C(/O)c1ccccc1 (stereo not given)	G9a block 32µM, BAZ2B block inconclusive
COc1ccccc1-n1c(C)cc(/C=C2/C(=N)N3C(=NC2=O)SN=C3S(C)(=O)=O)c1C	G9a block 50µM (no result: BAZ2B block, L3MBTL1 inh)
O=C(c1cc2ccccc2o1)N1CCN(S(=O)(=O)c2cccs2)CC1	G9a block 16µM (no result: L3MBTL1 inh)
COc1ccccc1N1CCN(C(=O)c2cc3c(=O)n(Cc4ccco4)ccc3nc2C)CC1	G9a block inconclusive (no result: L3MBTL1 inh)
CCc1nnc(SC(C)C(=O)Nc2nccs2)n1C (stereo not given)	none (no result: G9a block, L3MBTL1 inh)
O=C1c2ccccc2-c2c1cccc2C(=O)N(CCO)CCO	none (no result: L3MBTL1 inh)
O=C(NCCc1ccccc1)c1ccc2c(c1)N(Cc1ccccc1)C(=O)c1ccccc1S2=O (stereo not given)	BAZ2B block inconclusive (no result: L3MBTL1 inh)
c1ccc(CNCc2ccco2)cc1	none (no result: L3MBTL1 inh)
CCCN1C(=O)C(NC(C)=O)c2ccccc21 (stereo not given)	G9a block 39.8µM (no result: L3MBTL1 inh)
NS(=O)(=O)c1cccc(NC(=O)CC2(CC(=O)O)CCCC2)c1	none (no result: L3MBTL1 inh)
NS(=O)(=O)c1ccc(NC(=S)NCC2CCCO2)cc1 (stereo not given)	HP1b binding inh inconclusive, G9a block 11.2µM
CCOC(=O)CCc1c(C)nc(SCC(=O)O)c(C#N)c1C	G9a block 8.91µM, JMJD2A Tudor 25.1µM
COc1cccc(NC(=S)Nc2ccc(O)cc2)c1	G9a block 8.9µM, BAZ2B block inconclusive (no result: L3MBTL1 inh)
O=C(COC(=O)C1CC(=O)N(Cc2ccco2)C1)Nc1nc(-c2ccc(F)cc2)cs1 (stereo not given)	none (no result: G9a block, BAZ2B block)
COc1cc(OC)c2ccc(=O)oc2c1C(CCN1CCCC(C)C1)c1ccc(N(C)C)cc1 (stereo not given)	G9a block inconclusive, BAZ2B block inconclusive, JMJD2A Tudor 35µM (no result: L3MBTL1 inh)
Nc1ncnc2c1ncn2[C@@H]1O[C@H](COP(=O)(O)OP(=O)(O)OC[C@H]2OC(O)[C@H](O)[C@@H]2O)[C@@H](O)[C@H]1O (stereo not given in full)	none (no result: HP1b binding inh, BAZ2B block, L3MBTL1 inh, JMJD2A Tudor)
O=C(CCCCCn1c(=S)[nH]c2ccccc2c1=O)N1CCOCC1	G9a block 35µM
Cc1nc(NCCc2ccc(O)cc2)c2nnn(Cc3ccccc3)c2n1	none
Cc1cc([N+](=O)[O-])cc2c1NC(c1ccccn1)C1CC=CC21 (stereo not given)	JMJD2A Tudor 50µM
CCOC(=O)c1c(NC(=O)Nc2ccc(C)cc2)sc2c1CCN(C)C2	none
CCc1ccc(CNC(=O)C2CCCN(c3nn4cc(-c5ccc(F)cc5)nc4s3)C2)cc1 (stereo not given)	none (no result: L3MBTL1 inh)
O=c1[nH]cnc2c1ncn2[C@@H]1C[C@@H](O)[C@H](CO)O1	none (no result: L3MBTL1 inh)
CC(C)c1ccc2[nH]c(O)c(N=NC(=O)c3cccc(S(=O)(=O)Nc4ccccc4Cl)c3)c2c1	none
Cc1ccc2c(c1)C(=O)OC(C(=O)Nc1ccccc1C(=O)O)C2 (stereo not given)	none (no result: L3MBTL1 inh)
O=C(NCC1CCCO1)c1ccc(COc2ccc(F)cc2)o1 (stereo not given)	none (no result: L3MBTL1 inh)
COc1cccc(CNC(=O)COC(=O)c2ccc(S(C)(=O)=O)c([N+](=O)[O-])c2)c1	none (no result: G9a block, BAZ2B block, L3MBTL1 inh)
O=C1OCCN1c1c(-c2ccccc2)c(-c2cccs2)nc2c(-c3ccccc3)cccc12	G9a block 39.8µM
NC(=O)c1ccccc1NC(=O)CSC1=NCCS1	G9a block 50µM (no result: L3MBTL1 inh)
COc1ccc(N2C(=O)CC(Sc3nc(C)c4c(n3)CCCC4)C2=O)cc1 (stereo not given)	none
